# NPC1 promoter act – NPC1 promoter activation; Potency, µM (series often up to 9.22 µM), for inactives: at the top dose activation, most hits filed as activators; 2.4% of 320,000 active; Huh7 NPC1 promoter luciferase reporter, 24 h; also: % of control where 0% means no effect; nearly all actives have a fitted effect of over 60% in size
#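 Quantitative HTS used a cell-based reporter: Huh7 cells stably bearing the NPC1 promoter upstream of luciferase were treated with compounds for 24 h, and promoter activation was read as luminescence.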
# Rab9 promoter act – Rab9 promoter activation; Huh7 Rab9 promoter-luciferase reporter, luminescence, 24 h; Potency, µM (series often up to 9.22 µM), inactives show top-dose activation, negative = inhibition, most hits filed as activators; 2.8% of 320,000 active; also: % of control where 0% means no effect; nearly all actives have a fitted effect of over 60% in size
#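 Huh7 cells stably carrying a Rab9 promoter-luciferase reporter, 1500 cells per well in OP-MEM I with 10% FBS, treated with compound 24 hours at 37C. Luciferase activity read by luminescence after 10 minutes with Amplite reagent.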
# FLuc counter – counter-screen for miR-21 project: firefly luciferase inhibitors or activators; P08659; purified FLuc, Km substrates, luminescence inhibition; Potency, µM (series often up to 57.5 µM), for inactives: top-dose activity change, negative = inhibition, actives largely listed as inhibitors; 6.9% of 360,000 active;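 also: plate controls were vehicle for no effect and reference inhibitor for full effect; nearly all actives have a fitted effect of over 55% in size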
# Target sequence (P08659 whole entry, looked up): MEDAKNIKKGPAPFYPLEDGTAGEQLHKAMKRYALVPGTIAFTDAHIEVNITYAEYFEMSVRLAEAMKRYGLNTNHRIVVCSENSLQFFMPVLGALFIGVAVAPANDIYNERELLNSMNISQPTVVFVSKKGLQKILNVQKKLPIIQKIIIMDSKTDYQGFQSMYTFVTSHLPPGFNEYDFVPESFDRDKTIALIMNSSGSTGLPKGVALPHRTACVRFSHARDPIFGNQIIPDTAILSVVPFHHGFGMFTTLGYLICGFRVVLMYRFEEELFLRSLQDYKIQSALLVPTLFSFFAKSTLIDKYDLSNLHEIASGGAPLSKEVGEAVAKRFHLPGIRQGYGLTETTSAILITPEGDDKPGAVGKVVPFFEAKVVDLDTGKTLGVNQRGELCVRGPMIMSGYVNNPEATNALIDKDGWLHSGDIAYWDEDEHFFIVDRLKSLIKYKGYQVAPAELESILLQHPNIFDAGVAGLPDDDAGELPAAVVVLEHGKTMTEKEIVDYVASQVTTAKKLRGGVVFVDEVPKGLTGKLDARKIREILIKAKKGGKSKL
#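 Purified P. pyralis luciferase, 10 nM final, with Km-level 10 uM D-luciferin and 10 uM ATP in 50 mM Tris acetate pH 7.5, 10 mM Mg acetate, 0.01% Tween-20, 0.05% BSA; 6-point qHTS titration about 60 µM downward; luminescence read.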
# SMN2 splice enh – enhancers of SMN2 splice variant expression. Potency, µM (doses to about 46.1 µM), for the others: at the top dose activity change, positive = activation, actives largely listed as activators. HEK293 SMN2-luciferase splicing reporter, luminescence, 30-36 h. 2.8% of 210,000 active; also: % of control where 0% means no effect; nearly all actives have a fitted effect of over 55% in size
#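 HEK293 cells carry an SMN2 minigene-luciferase reporter in which exon 7 inclusion puts luciferase in frame. Cells were seeded at 2000 cells/well, attached for 10-12 hours, then exposed to compounds for 30-36 hours at 37C before ONE-Glo luminescence.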
# ELG1 genotox – genotoxicity induction in ELG1-luciferase HEK293T cells | HEK293T ELG1-luciferase reporter, luminescence, 16 h | Potency, µM (titrated, usually from 46 µM), for inactives: at the top dose activity change, positive = activation, most hits filed as activators | 1.3% of 330,000 active | AID 504466; also: % of control where 0% means no effect; nearly all actives have a fitted effect of over 60% in size
#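 Step 1: seed 2,000 HEK293T ELG1-luciferase cells per well. Step 2: add compound or DMSO, incubate 16 hr at 37 °C. Step 3: ONE-Glo, 30 min at room temperature, read luminescence.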
# KinaseGlo FLuc – blocks Kinase-Glo luciferase, a counter-screen artifact. Q27757. Kinase-Glo luciferase, ATP luminescence, 8 min. Potency, µM (highest dose often 38.3 µM), for inactives: top-dose activity change, negative = inhibition, usual class: inhibitors. 0.28% of 200,000 active; also: % is scaled to controls: 0 for no effect and ±100 for the full control effect; nearly all actives have a fitted effect of over 60% in size
#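 Kinase-Glo luciferase light output from ATP and luciferin was measured with 10 uM ATP, within the enzyme's linear range. Buffer: 50 mM imidazole pH 7.2, 50 mM KCl, 7 mM MgCl2, 0.01% Tween 20, 0.05% BSA; luminescence read after 8 min at ambient temperature.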
# * hit, by the source's call; u = inconclusive; x = no result shown; [ ] = another dose, or the depositor's remark. Sampled rows, rich in hits. Any-hit rate of the full collection: about 7.5%. Calls follow the shape of the dose curve; as a rule, active = well fitted curve in the direction sought with a large enough effect; inconclusive = small, poorly fitted or top-dose-only effect, or another doubt; inactive = no such curve, though single readings can be large; an effect the other way counts as inactive or inconclusive. Potency is read from the fitted curve at half-maximal effect.
SMILES,NPC1 promoter act,Rab9 promoter act,FLuc counter,SMN2 splice enh,ELG1 genotox,KinaseGlo FLuc
CC(C)Cc1nnc(NC(=O)c2cc3c(s2)CCC3)s1,3.5µM*,3.2µM*,u,x,17%,x
CC(=O)c1cccc(NC(=S)NC(=O)c2cccc(Cl)c2)c1,u,3.5µM*,21µM*,u,u,-1%
COc1cc([N+](=O)[O-])ccc1NC(=O)CCCOc1ccccc1,1%,1%,-1%,6%,1%,7%
O=S(=O)(c1ccc(F)cc1)N1CCN(c2nc(-c3ccc(F)cc3)cs2)CC1,0%,-3%,-3%,-34%,-6%,0%
CC(=O)c1ccc2c(c1)C1C=CCC1C(c1ccncc1)N2 (stereo unspecified),26%,10%,17µM*,15%,5%,-8%
CCOC(=O)CN1C(=O)N[C@@H](c2cccc(C(F)(F)F)c2)[C@H](C(=O)OC)[C@H]1C,x,x,x,0%[9.22 µM],x,-3%[7.66 µM]
CN(C(=O)Nc1ccccc1)C1CCCc2ccccc21 (stereo unspecified),17%,u,-17%,x,7%,x
O=C(NC1CCCC1)c1cc(-c2ccccc2O)on1,13%,6%,4.8µM*,x,15µM*,x
COC(=O)N1C2=C(c3ccccc3[C@@H]1CC(=O)Nc1ccc3cc4ccccc4cc3c1)[C@@H]1C(=O)N(c3ccccc3)C(=O)[C@@H]1[C@H](C)C2,x,x,x,-2%[9.22 µM],x,-4%[7.66 µM]
O=C(OC1CCOC1=O)c1cc(-c2cccc(Br)c2)nc2ccccc12 (stereo unspecified),-4%,-3%,u,14%,3%,1%
Cc1ccc2c3c(cccc13)-c1ccccc1C2=O,0%,-4%,19µM*,u,0%,2%
CC1CCC2(CC1)Nc1ccccc1C(=O)N2c1ccccc1 (stereo unspecified),21%,u,-22%,u,u,-2%
c1ccc2c(c1)CCN(c1nc3cc4c(cc3s1)OCO4)C2,1.6µM*,1.3µM*,1.3µM*,2.2µM*,0.46µM*,u
COc1ccc(C2CC(c3c(O)cc(C)oc3=O)=NCCS2)c(OC)c1 (stereo unspecified),u,-7%,11µM*,u,10µM*,-10%
O=C(Nc1nc(=O)c2ccccc2s1)c1ccc(F)cc1,u,3.2µM*,2.1µM*,14µM*,u,-3%
COc1ccccc1/C=C/C(=O)/C=C/c1ccccc1O,-37%,-42%,3.4µM*,x,-15%,x
O=C(Cc1cccs1)Nc1nnc(SCC(=O)N2CCCCC2)s1,-1%,-2%,1%,23%,-7%,-4%
O=[N+]([O-])c1ccccc1-c1ccc(C(=S)N2CCCC2)o1,u,2.8µM*,21µM*,11µM*,-6%,-9%
O=C(Nc1ccc(F)cc1)Nc1ccccc1C(=O)NCCN1CCNC1=O,-6%,1%,17µM*,x,0%,x
CCc1nnc(NC(=O)c2cc3ccccc3oc2=O)s1,-1%,-4%,-18%,-4%,u,-8%
Cc1ccc(C(=O)N/N=C\c2ccccc2[N+](=O)[O-])cn1,3.5µM*,2.8µM*,12µM*,13µM*,9%,-8%
Cc1ccc(C(=O)N=c2sccn2C)cc1S(=O)(=O)N1CCOCC1,4µM*,1.4µM*,u,x,u,x
COc1cc(SC)ccc1C(=O)Nc1ccc2ncccc2c1,1.3µM*,0.45µM*,0.76µM*,x,u,x
Cc1ccnc(N2CCC(C(=O)NNC(=O)COc3cccc4ccccc34)CC2)n1,-2%,0%,5%,-25%,0%,6%
Cc1cccc(C(=O)N=c2sccn2C)c1[N+](=O)[O-],2.8µM*,u,15µM*,x,10µM*,x
SMILES,NPC1 promoter act,Rab9 promoter act,FLuc counter,SMN2 splice enh,ELG1 genotox,KinaseGlo FLuc
CCOc1ccc(NC(=O)CSc2nnc(CNC(=O)c3ccco3)o2)cc1,-6%,2%,2%,8%,-1%,0%
CC1CCc2sc(C(=O)NCC(C)(C)N3CCOCC3)cc2C1 (stereo unspecified),-3%,1%,-8%,x,0%,x
COCCN(C(=O)CCc1ccc(OC)cc1)c1nnc(-c2ccncc2)s1,0%,-2%,0%,x,-1%,0%
COc1ccc(C(C)C)cc1S(=O)(=O)NCCc1c(C)[nH]c2c(Cl)cccc12,x,x,-12%,-13%,x,x
CNc1nc(NCc2ccccc2)nc(N)c1[N+](=O)[O-],-2%,-1%,6%,x,18µM*,x
Cc1ccc(-n2[nH]c(C)c(C=Nc3ccc(S(=O)(=O)Nc4nccs4)cc3)c2=O)cc1C,-1%,0%,19µM*,28%,9%,-26%
Brc1ccc(-c2csc(N3CCc4ccccc4C3)n2)cc1,0%,-7%,u,-6%,0%,5%
O=C(NCCCN1CCOCC1)c1cc(-c2cccs2)on1,28%,u,-9%,-11%,u,-1%
C=CCn1c(=O)c(C(=O)Nc2ccccc2C)c(O)c2ccccc21,4µM*,4µM*,u,x,u,x
COc1ccc(NCc2ccc(OC)c(OC)c2)cc1,3%,14%,u,-11%,8%,-1%
COc1cccc(/C=N/NC(=O)c2cnccn2)c1O,-23%,-23%,15µM*,x,15%,x
CC(C)c1ccc(OCc2ccc(C(=O)N(C)C)o2)cc1,2.8µM*,1.6µM*,24µM*,x,10µM*,x
N#CCn1cnc2sc(-c3ccccc3)cc2c1=O,14%,27%,-16%,8%,12%,1%
COc1cccc(NC(=O)CN(C)C(=O)c2cc(-c3cccc(Br)c3)nc3ccccc23)c1,1%,2%,u,x,-25%,x
COc1cccc(NC(=O)CSc2nnc3[nH]c(=O)cc(-c4ccccc4)n23)c1,x,x,1.2µM*,x,x,x
COc1cccc(-c2cc(C(=O)N3CCCCC3C)no2)c1 (stereo unspecified),1.6µM*,2.2µM*,8.5µM*,18µM*,9.2µM*,2%
CC1C(O)=C(c2nc3ccccc3[nH]2)C(=N)N1c1ccccc1 (stereo unspecified),26%,21%,17µM*,26%,u,0%
COCCn1c(=S)[nH]c2sc3c(c2c1=O)CCC(C)C3 (stereo unspecified),-1%,3%,17µM*,x,-7%,x
O=C(COc1ccc2ccc(=O)oc2c1)NCCCn1ccnc1,-1%,-3%,2%,x,0%,x
Cc1cc(Nc2cccc(Cl)c2)nc(NCc2ccccc2)n1,-4%,-9%,u,-55%,-6%,4%
CC1OCC23CC[C@@]4(C)CCC(C)(C)C[C@H]4[C@]2(C)CCC12C3CC[C@@]1(C)C2C(=O)CC(=O)[C@@H]1C (stereo partly specified),x,x,x,-6%,x,-1%
Cc1ccc(C(=O)Nc2sc3c(c2C(=O)O)CCC(C)C3)o1 (stereo unspecified),x,x,x,x,1%,x
COC(=O)c1ccc(O)cc1,-4%,-2%,9%,x,-6%,0%[39.9 µM]
CC(C)(C)SCCNC(=O)/C=C/c1ccc(F)cc1,22%,24%,u,u,18%,-2%
O=C(O)c1cccnc1SCc1cccc(Br)c1,-6%,1%,u,x,2%,x
COCC(C)n1c(C)cc(C(=O)CSc2nnnn2C2CCCC2)c1C (stereo unspecified),u,u,4.3µM*,x,u,x
CSc1ccccc1C(=O)OCC(=O)Nc1cccnc1Cl,x,x,x,x,5%,x
CC1CN(C(=O)c2ccc(COc3ccc(C(C)C)cc3)o2)CC(C)O1 (stereo unspecified),u,u,13µM*,x,u,2%
